KB-V1 cytotox – kills drug-selected multidrug resistant KB-V1 cells; AID 1347076; 3.4% of 400,000 active; Potency, µM (highest dose often 46.1 µM), usual class: cytotoxic; KB-V1 MDR cells viability, CellTiter-Glo, 72 h; also: nearly all actives have a fitted effect of over 60% in size
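In this primary screen, KB-V1 cells overexpressing P-gp are incubated with library compounds (lowest to highest concentration) for 72 h at 37 degrees C before a luminescent ATP viability read.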
KB-3-1 tox – kills parental KB-3-1 adenocarcinoma cells; AID 1347075; 1.4% of 400,000 active; KB-3-1 viability, CellTiter-Glo ATP luminescence, 72 h; Potency, µM (highest dose often 46.1 µM), actives largely listed as cytotoxic; also: nearly all actives have a fitted effect of over 60% in size
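Cells are dispensed, compounds pinned in, plates held at 37 °C for 72 h, then CellTiter-Glo is added and luminescence read after 10 minutes. Cell line: parental KB-3-1 in phenol-red-free DMEM, 10% FBS.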
DT40 TDP1 no CPT – qHTS for Inhibitors of human tyrosyl-DNA phosphodiesterase 1 (TDP1): qHTS in cells in absence of CPT; AID 686978, 2013; 15% of 420,000 active; Potency, µM (titrated, usually from 46.2 µM), for the others: top-dose activity change, negative = growth inhibition, hits mostly inhibitors; DT40 Tdp1-/- hTDP1 cells, no CPT, ATP luminescence, 48 h; also: nearly all actives have a fitted effect of over 55% in size
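Camptothecin absent (DMSO only). Human TDP1-complemented DT40 knockout cells, 400 cells/well, 37 °C for minimum 48 hr; ATP measured via CellTiter-Glo, 30 min dark incubation, luminescence.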
HT1080 IDH1KD tx – HT-1080 IDH1 knockdown cell toxicity (counter line). HT-1080 IDH1 knockdown viability, ATP luminescence, 48 h. Potency, µM (titrated, usually from 46.1 µM), inactives show at the top dose activity, negative = toxicity, actives largely listed as cytotoxic. 2% of 360,000 active. AID 686971;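 also: 0% = DMSO wells and -100% = cell-free medium wells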
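% activity derives from luminescence (CellTiter-Glo), normalised to DMSO and no-cell wells. HT-1080-IDH1KD cells, 750/well, had 48 h compound exposure at 37 °C.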
TDP1 cell CPT – growth inhibition of DT40 Tdp1-/-;hTDP1 cells with camptothecin (screen for TDP1 inhibitors) | 12% of 420,000 active | Potency, µM (titrated, usually from 46.2 µM), without a hit: top-dose activity change, negative = growth inhibition, most hits filed as inhibitors | AID 686979 | chicken DT40 Tdp1-/-;hTDP1 cells + 20 nM CPT, ATP luminescence, 48 h; also: nearly all actives have a fitted effect of over 55% in size
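Cell growth measured by CellTiter-Glo luminescence after a minimum 48 h, 37 C compound exposure with 20 nM CPT in Tdp1-knockout DT40 cells stably expressing hTDP1, seeded 400/well; qHTS titration format.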
HT1080NT lethal – kills 2HG-producing HT-1080-NT fibrosarcoma cells; HT-1080-NT fibrosarcoma viability, CellTiter-Glo ATP luminescence, 48 h; Potency, µM (highest dose often 46.1 µM), without a hit: at the top dose activity, negative = less viability, usual class: cytotoxic; 1.6% of 360,000 active;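 also: NT is the 2HG producing partner of a matched IDH1 knockdown line; 0% = DMSO-treated cells and -100% = media-only wells without cells; nearly all actives have a fitted effect of over 55% in size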
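HT-1080-NT; 750 cells/well; 5% FBS RPMI; 48 h compound, 37 degrees C; CellTiter-Glo luminescence; curve fitting and curve-class assignment.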
Active calls of the source: *; i = inactive; ? = inconclusive; / = no result given; [ ] = remark or other dose. Most compounds without a hit are left out; they make up all but 19% or so of the library. Calls follow the shape of the dose curve; as a rule, active = well fitted curve in the direction sought with a large enough effect; inconclusive = small, poorly fitted or top-dose-only effect, or another doubt; inactive = no such curve, though single readings can be large; an effect the other way counts as inactive or inconclusive. Unless noted, % is scaled to controls: 0 for no effect and ±100 for the full control effect; potency is read from the fitted curve at half-maximal effect.

SMILES	KB-V1 cytotox	KB-3-1 tox	DT40 TDP1 no CPT	HT1080 IDH1KD tx	TDP1 cell CPT	HT1080NT lethal
COCCn1c(-c2ccc(SC)cc2)nc2c1c(=O)[nH]c(=O)n2CC(C)C	?	i	-26%	-12%	-14%	1%
CCOC(=O)C1=C(Nc2ccc(OC)cc2)OCC1=O	i	i	-5%	-10%	1%	3%
CC(C)Cn1cc(NC(=O)NCc2ccc(Cl)cc2)c2ccccc2c1=O	i	i	18µM*	/	?	/
NC(=O)CSc1nnnn1-c1cccc(O)c1	/	/	-13%	/	-4%	/
CCCCCNCc1ccc(Cl)cc1	i	i	-13%	3%	17%	0%
O=c1cc(N=Nc2ccc(Cl)cc2)[nH]c(=O)[nH]1	i	?	0.92µM*	14%	0.52µM*	1%
O=C(NNC(=O)c1csc(-c2cnccc2C(F)(F)F)n1)c1ccc(C(F)(F)F)cc1	?	i	16µM*	-21%	?	-19%
CC(NC(=O)CN(C)CC(=O)Nc1cccc(F)c1)c1ccccc1 (stereo not drawn)	18µM*	i	-6%	-3%	-22%	1%
O=S(=O)(c1ccc(Cl)cc1)c1nc(-c2cccs2)oc1SCc1ccccc1F	i	i	23µM*	/	16µM*	/
COc1ccc(C(=O)NC2=Nc3ccccc3N=C(C)C2c2ccccc2)cc1 (stereo not drawn)	?	i	?	-18%	-18%	-23%
COc1cccc(NC(=O)Cn2nc(N3CCN(c4ccccc4)CC3)ccc2=O)c1	i	i	?	/	?	/
Cc1ccnc(NC(=S)NC(=O)c2ccco2)c1	i	i	-17%	20%	18%	24%
COc1cc(O)c2c(=O)cc(C)oc2c1CC=C(C)C	/	/	-23%[9.04 µM]	/	3%[9.04 µM]	/
CCC(=O)C1CCCN(C(=O)CCc2nnc(C3(c4ccc(Cl)cc4)CCC3)o2)C1 (stereo not drawn)	/	/	?	-3%	23µM*	0%
Cc1ccc(S(=O)(=O)N(C)c2ccccc2C(=O)NC2CCCC2)cc1	?	i	?	2%	-29%	6%
NC(=O)CSc1oc(-c2ccco2)nc1S(=O)(=O)c1ccc(Cl)cc1	i	i	3%	1%	4%	-2%
O=C(c1cccnc1)N1CCN(c2c(Cl)cccc2[N+](=O)[O-])CC1	i	i	8.2µM*	3%	-21%	0%
O=C1C=C(C2CCCCC2)C(=O)c2ccccc21	i	i	15µM*	1%	21µM*	2%
Cc1cc(CNC(=S)Nc2ccc(Br)cc2Cl)nn1C	i	i	?	-1%	?	-16%
CC(=O)c1cccc(S(=O)(=O)Nc2cccc(S(=O)(=O)NC3=NCCC3)c2)c1	i	i	-2%	16%	-5%	-1%
COc1ccc(C(=O)N(C)c2ccccc2C(=O)NCCc2ccccc2)cc1	5.8µM*	2.9µM*	2.9µM*	?	4.1µM*	-17%
COc1ccc(-n2nnnc2-c2cccnc2)cc1	i	i	-20%	-2%	2%	-2%

From PubChem BioAssay
